# Laboratory results published in PubChem BioAssay AID504842 (National Center for Advancing Translational Sciences (NCATS), 2011).
# The whole screen tested about 330,000 compounds, of which about 100 (0.03%) were called active. About 1% were inconclusive and are not listed. For the sample, actives were picked, then their nearest neighbours and some compounds at random. A number with no mark means an inactive call. Calls come from the whole dose curve; as a rule, active = well fitted inhibition curve with a large enough effect; inconclusive = small, poorly fitted or top-dose-only effect; inactive = flat fitted curve, though single readings scatter.
# System: Chaperonin Mm-Cpn (Methanococcus maripaludis)
# Experiment: Inhibitors of TCP-1 ring complex (TRiC) of Methanococcus maripaludis (MmCpn): qHTS; note: nearly all actives have a fitted effect of over 80% in size;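 for Potency: enzyme at 25 nM with ATP substrate at 10 µM during the reaction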
# Settings: purified Mm-Cpn ATPase, ADP Transcreener TR-FRET; series mostly up to 76.9 µM; activity, negative = inhibition: at the top concentration
# Description: The eukaryotic chaperonin TRiC (for TCP-1 ring complex) is an essential and conserved chaperone required for the folding and activation of 10-15% of the proteins encoded by the human genome. […] The TRiC complex consist of two stacked 7-9 membered rings, each containing a central cavity. Substrates are folded within the cavity in an ATP-dependent manner. TRiC is a complex of eight different, essential proteins. As each of the genes encoding the eight subunits is essential for cell viability and no protocol has been developed to over-express this enzyme to high levels. That is why several groups studying the TRiC chaperonin have turned to the archaeal homolog of TRiC, Methanococcus maripaludis (Mm-CPN), and have used this enzyme as a model system for the study of the type II chaperonin family. Small molecule inhibitors of the Mm-CPN enzyme would be extremely useful to study the mechanism of chaperonin activity. Importantly, TRiC and Mm-CPN both require ATP hydrolysis for function. Furthermore, the ATP binding sites are highly conserved among these type II chaperonins. This provides us with an easy, well tested and straightforward assay to identify inhibitors of chaperonin activity. The Mm-CPN assay was developed in 1536-well plate format using the HTRF Transcreener ADP assay kit (Cisbio, Bedford, MA). This assay applied the time resolved fluorescence resonance energy transfer (TR-FRET) principle. ATP in the presence of Mm-CPN is converted to ADP + Pi. An antibody labeled with Eu3+-Cryptate specific and bound to ADP labeled with […] (d2) competes with the unlabeled ADP generated by Mm-CPN. The resulting TR-FRET signal is inversely proportional to the concentration of ADP in the sample. In this assay a reduction in TR-FRET signal is observed with ATP turnover. NIH Chemical Genomics Center [NCGC] NIH Molecular Libraries Probe Centers Network [MLPCN] MLPCN Grant: DA030554-01A1 Assay Submitter (PI): Judith Frydman, Stanford University
# Purified Mm-CPN was supplied by the laboratory of Dr. Judith Frydman. Protein samples were stored at -80C as single use aliquots. Protein was thawed in ambient temperature water bath and placed on ice once thawed. Buffer was prepared fresh day of screen. The buffer composition below was used to prepare the working solution of the Mm-CPN protein and ATP substrate. The buffer is comprised of 30 mM TRIS pH 7.4, 100mM KCl, 5mM MgCl2, and 1mM DTT. A final concentration of 25nM Mm-CPN and 10uM ATP per well were used in the screen. Instructions according to the manufacturer were followed for the ADP Transcreener kit. Used 1536 well Greiner white, medium binding (MB), solid bottom plates. Plates were read on the PerkinElmer EnVision plate reader using Excitation = 320 nm and Emission = […], 665 nm. Protocol- 1.Dispense 1.5ul per well of working [Mm-CPN] = 50nM (or 75 ng / well) 2.Spin plate at 1000 rpm for 30 seconds 3.23nl of compound transferred per well 4.Incubate at 37degC for 10 minutes 5.Dispense 1.5ul per well of working [ATP] = 20uM 6.Incubate at 37degC for 30 minutes 7.Dispense 3ul per well of Anti-ADP Cryptate / ADP-d2 mix (prepared as instructed by Cisbio) 8.Incubate at ambient for 30 minutes 9.Read using EnVision
# % is set by controls: 0 for no effect and ±100 for the full control effect; potency is the fitted concentration of half-maximal effect.
SMILES,"activity, negative = inhibition",Potency
COC(=O)c1ccc(/C=C/c2c(-c3ccc(OC)cc3)sc3ccccc23)cc1,1.68%,–
CN(C)CCCNc1c2c(c(C#N)c3nc4ccccc4n13)CCC2,-0.924%,–
CCOC(=O)c1cc(-c2ccc(Cl)s2)nc2c1c(C)nn2C,-7.1%,–
CC(=O)c1ccc(NC(=O)CCNS(=O)(=O)c2cc(Br)cnc2N)cc1,-0.226%,–
COc1cc(C2C(C(=O)c3sc(C)nc3C)=C(O)C(=O)N2CCN(C)C)cc(OC)c1OC (stereo not drawn),-0.311%,–
COc1ccc2nc(NC3=NCN(CC4CCCO4)CN3)nc(C)c2c1 (stereo not drawn),1.76%,–
Cc1ccc(-n2c(C)cc(/C=C(\C#N)C(=O)NCC3CCCO3)c2C)cc1 (stereo not drawn),-2.2%,–
CCOc1ccccc1NC(=S)NC(=O)CCc1ccccc1,0.822%,–
CCOc1ccc(NC(=O)COC(=O)C2CCC(=O)N2)c([N+](=O)[O-])c1 (stereo not drawn),-2.17%,–
CCC1SC(CC)C(=O)N(CC(=O)NC2CCCCC2)C1=O (stereo not drawn),0.875%,–
CCOc1ccc(C(CCc2ccccc2)NC(=O)c2ccc(OC)c(OC)c2)cc1OCC (stereo not drawn),0.0376%,–
COc1ccc2sc(-c3ccccc3OC)c(-c3ccc(OCCN4CCCC4)cc3)c2c1,-12.8%,–
COC(=O)C1CCN(C(=O)NC2CC(=O)N(c3ccc4c(c3)OCCO4)C2)CC1 (stereo not drawn),3.08%,–
NC(=O)C1CCN(c2nc(-c3cccc(F)c3)cs2)CC1,0.604%,–
CCN(CC)S(=O)(=O)c1ccc(CNC(=O)CN2C(=O)NC3(CCc4ccccc43)C2=O)cc1 (stereo not drawn),-3.53%,–
CC(NC(=O)COC(=O)c1ccc(Cl)cc1O)c1ccc(F)cc1 (stereo not drawn),-3.48%,–
CCc1nn(CCCC(=O)Nc2ccc(C)cc2C)c(=O)c2cc3occc3n12,1.57%,–
CC(C)N(C)C(=O)CCc1nnc(CCc2c[nH]c3ccccc23)o1,-2.91%,–
O=C(O)C1CCN(C(=O)c2cc(F)cc3c2OCOC3)CC1,2.42%,–
CC(c1ccccc1)n1c(NCCCn2ccnc2)nc2c1c(=O)[nH]c(=O)n2C (stereo not drawn),0.8%,–
CN(C(=O)CSc1nnc(C2CC2)n1C)C1CCCc2ccccc21 (stereo not drawn),1.32%,–
COc1ccccc1Oc1ccc(N2CC(C(=O)OCC(=O)c3ccc(F)cc3)CC2=O)cc1 (stereo not drawn),-1.04%,–
Cc1cccc(C)c1NC(=O)C(Cl)C(=O)c1ccccc1 (stereo not drawn),0.831%,–
COc1ccc2c3c(c(=O)oc2c1)C1O[C@](CCCCN2C(=O)c4ccccc4C2=O)(Cc2c1ccc1ccccc21)O3,1.5% [at 15.4 µM],–
O=C(CNCc1ccc(Cl)cc1)Nc1cccc(C(=O)O)c1,-0.15%,–
Cc1cc(S(=O)(=O)NCC(C)C)ccc1OCC(=O)NC1CC1,-0.397%,–
CCCOc1ccc(C(=O)C(CCC(CNCC)C(=O)c2ccc(OCCC)cc2)CNCC)cc1 (stereo not drawn),0.107%,–

SMILES,"activity, negative = inhibition",Potency
CC1(C)C/C(=C(/C#N)C(N)=O)CCO1,-0.376%,–
CCOC(=O)C1=C(CSc2nnnn2C)N(C)C(=O)NC1c1ccccc1 (stereo not drawn),-0.436%,–
Cc1nc(-c2ccc(F)cc2)c(CC(=O)Nc2cccc(S(=O)(=O)N3CCOCC3)c2)s1,-1.11%,–
CC(=O)NS(=O)(=O)c1ccc(NC(=O)/C=C/c2ccccc2Cl)cc1,-0.316%,–
CC(C)(CNC(=O)Cc1ccc(Cl)cc1Cl)N1CCOCC1,0.0015%,–
COc1ccc(CNC(=O)CN2C(=O)NC3(CCCc4sccc43)C2=O)cc1 (stereo not drawn),-1.41%,–
Cc1ccc(NC(=O)Nc2cccnc2)cc1,1.12%,–
CCOC(=O)C1=C(CC)OC(N)=C(C#N)C1c1ccc(F)cc1F (stereo not drawn),-1.36%,–
COc1cccc(NS(=O)(=O)c2ccc(-c3coc(C)n3)cc2)c1,1.38%,–
O=S(=O)(c1cc(Cl)ccc1Cl)N1CCN(Cc2ccco2)CC1,0.0715%,–
COc1cc(Br)c(-c2sc(Nc3ccccc3)n[n+]2-c2ccccc2)cc1OC,-8.15%,–
Cc1ccc(C)c(N(CC(=O)NCc2ccco2)C(=O)CCC(=O)Nc2ccccn2)c1,-0.588%,–
Cc1cccc(C(=O)Nc2ccc(Oc3cnccn3)cc2)c1,-0.493%,–
CCc1nnc(NC(=O)C2CCN(C(=O)c3ccccc3C)CC2)s1,0.687%,–
CCOc1cc(/C=C(/C#N)c2ccc(Cl)cc2)cc(Cl)c1OCC(=O)O,1.28%,–
COc1cc(C(c2c(NC(=O)c3ccco3)sc(C)c2C)N2CCOCC2)cc(OC)c1OC (stereo not drawn),-2.89%,–
COc1ccc(OC)c(S(=O)(=O)N(C)CC(=O)N2CCN(c3ccccc3)CC2)c1,-4.94%,–
CC(C)(C)NC(=O)CN(C(=O)c1ccc(Cl)nc1)c1cccc2ccccc12,-0.978%,–
CCC1CCCCN1C(=O)CSc1nc(C)cc(C)n1 (stereo not drawn),-8.6%,–
O=C(Nc1ccncc1)c1cc(-c2ccccn2)nc2ccc(Br)cc12,–,44.7 µM (active)
CN(C)CCN=c1cc(-c2ccccc2)oc2ccc(Cl)cc12,-2.28%,–
Nc1c(Cl)cc(S(N)(=O)=O)cc1S(N)(=O)=O,0.708%,–
Cc1cccc(C(=O)O)c1[N+](=O)[O-],0.41%,–
Nc1ccccc1C(=O)NC1CCCCNC1=O (stereo not drawn),1.08%,–
O=C(CCc1ccccc1)Nc1ccnn1C1CCN(Cc2ccc(OCCO)cc2)CC1,1.27%,–
COC(=O)c1sc2[nH]c(=S)n(N)c(=O)c2c1C,-11.1%,–
